Measurements from patent US20150152398, “Endoribonuclease and Methods of Use Thereof” (The Regents of the University of California, published 2015).

Molecular target: T1, TtCas6A (TTHA0078, Cas6) (Thermus thermophilus HB8)
T1 chain: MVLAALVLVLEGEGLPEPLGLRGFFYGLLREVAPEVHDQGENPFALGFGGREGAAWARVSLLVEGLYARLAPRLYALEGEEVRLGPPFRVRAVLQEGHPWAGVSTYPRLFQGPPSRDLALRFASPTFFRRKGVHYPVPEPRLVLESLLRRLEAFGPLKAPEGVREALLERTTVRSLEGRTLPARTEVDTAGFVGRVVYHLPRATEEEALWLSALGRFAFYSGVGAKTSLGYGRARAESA
Test: EMSA; Kd in FIG. 24C only
Details: chain copies: 2 stated (dimer in solution); hairpin; ssRNA; [17,28]
Excerpt: FIG. 22 illustrates that TtCas6A and TtCas6B both cleave repeats R1 and R3 and retain their cleaved products. (A) Sequences and predicted secondary structures of T. thermophilus CRISPR repeats. Sites of cleavage are indicated with blue arrows. TtCas6e (TTHB192) cleaves repeat R2, while TtCas6A (TTHA0078) and TtCas6B (TTHB231) both cleave repeats R1 and R3. (B) Cleavage product binding affinities of TtCas6A and TtCas6B enzymes. Maltose binding protein (MBP)-fused TtCas6A or TtCas6B were bound to in 5′-radiolabelled, vitro transcribed R1 and R3 RNAs. Bound and unbound fractions were resolved by electrophoresis on a native polyacrylamide gel and visualized by phosphorimaging. The data for these and all subsequent binding assays were fit with standard binding isotherms (solid line). Error bars on each data point denote standard error of the mean (SEM) from three independent experiments. (C) Experiments to confirm single turnover. RNA cleavage assays were carried out at indicated protein:RNA ratios. RNA cleavage was monitored using denaturing polyacrylamide gel electrophoresis. The data from these and all subsequent endoribonuclease activity assays were fit with single exponential curves to yield first-order rate constants. (Top to bottom: FIG. 22A, SEQ ID NOs: 1, 2, 55).
To test the importance of the stem sequence for substrate RNA recognition by TtCas6A, a series of EMSAs was performed using R1 repeat-derived RNAs that carried single base pair substitutions (C-G→A-U). All mutant RNAs contained the complete 5′ segment and additional two nucleotides downstream of the cleavage site. Compared to the wild-type RNA, substitution of any of the four C-G base pairs in the stem led to about five-fold decrease in affinity (FIG. 24C). This is consistent with the observation that the lower three C-G base pairs are specifically read out by Arg129. The binding defect observed upon mutation of the closing (uppermost) base pair could be due to loss of stability of the stem-loop structure, which is determined by the closing base-pair (Serra et al, 1993). […]

Which binding signal does the source give for GUUGCAAGGGAUUGAGACCCGUAAGGGUAU here?
The binding signal was ~5 fold lower affinity than wild-type RNA.

Same assay, conditions: chain copies: 2 stated (dimer in solution); hairpin; ssRNA; [18,27]

For GUUGCAAGGGAUUGAGCACCGUAAGGUGAU, which binding signal is on record?
Its binding signal is ~5 fold lower affinity than wild-type RNA.

Same assay, conditions: chain copies: 2 stated (dimer in solution); hairpin; ssRNA; [19,26]

GUUGCAAGGGAUUGAGCCACGUAAGUGGAU was tested. Which binding signal did it give?
Its binding signal is ~5 fold lower affinity than wild-type RNA.
